About 83,000 compounds went through this panel and 20% of them were active in at least one assay; those are over-represented in the sample as a whole.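 How to read the values: 0–100, growth inhibition (40 = 60% inhibited); 0, no net growth; -100 to 0, cell death (-40 = 40% of starting cells died; -100 = all dead).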 Unmarked numbers belong to inactive results. Activity calls are given as the source filed them. The calls were made as follows: active = growth percent below 10; inactive = the rest.
What follows are compounds tested on MDA-MB-468 breast (assay: NCI-60 one-dose screen, 48 h (100 = growth as untreated, 0 = no growth, -100 = all killed)). Settings: 10 µM unless noted.
C=CCSC1=NC2C(N(CC)C(=O)N2CC)N1/N=C/C=C/c1ccccc1OC (stereo not given) gave a growth of 29.6%.
Compound Nc1cc2c(cc1Cl)-c1ccc(Cl)cc1C2=O has a growth of 86.1%.
Compound Cc1ccc(S(=O)(=O)N/N=C2\CC3CCC2C3)cc1 (stereo not given) has a growth of 110%.
In the case of COc1ccc2nc(-c3ccc(Cl)cc3)cc(-c3nnc(SC/C(=N/O)c4ccccc4)o3)c2c1, the growth is reported as 9.96% (active).
With COc1ccc(C(=O)/C=C/Nc2cc(-c3ccccc3)nn2-c2ccccc2)cc1 the growth was 70.4%.
O=C(/C=C(/C=C/c1cccc2[nH]ccc12)OB(F)F)/C=C/c1cccc2[nH]ccc12 was tested, and the growth was -57% (active).
For CNC(=O)c1cc(Oc2ccc3nc(NC(=O)c4ccc(N5CCOCC5)c(C(F)(F)F)c4)sc3c2)ccn1, the growth was 80.5%.
Brc1ccc(-c2[nH]ncc2-c2c[nH]c3ccccc23)cc1 was tested, and the growth was 99.5%.
Cc1ccccc1Nc1n[nH]c(Cc2ccccc2)n1 showed a growth of 104%.
For Cc1ccc(-c2nc3nc(-c4ccc(Cl)cc4)nc(N4CCCNCC4)c3o2)cc1, the growth was -54.2% (active).
CC(=O)OCCC(C)CCC=C(C)C (stereo not given) was tested, and the growth was 122%.
Work on Cc1cc(O)c(C2=NN(c3ccc(S(N)(=O)=O)cc3)C(/C=C/c3ccccc3)C2)cc1Cl (stereo not given) yielded a growth of 43.3%.
Clc1ccc2c(NCCCN3CCOCC3)c3oc4ccc(Cl)cc4c3nc2c1 showed a growth of 44.2%.
For CN1CCN(c2ccc(OC(F)(F)F)c(Nc3ncc4c(n3)-c3c(c(C(N)=O)nn3CCO)CC4)c2)CC1, the growth was 9.13% (active).
COc1ccc(C(=O)OC2C(OC3C(O)COC(O[C@H]4C[C@H]5[C@@H]6CC=C7C[C@@H](O)CC[C@]7(C)[C@H]6CC[C@]5(C)[C@H]4[C@H](C)C(=O)CCC(C)C)C3OC(C)=O)OCC(O)C2O)cc1 (stereo not given in full) was tested, and the growth was -34.1% (active).
CCCCCCCCCCCCCC(=O)Oc1ccc[nH]c1=O was tested, and the growth was 89.4%.
COc1ccc(C(=O)N2NC(=O)/C(=C/c3ccc(Br)cc3)N=C2c2ccccc2)cc1 showed a growth of 91.8%.
COc1ccc(C2=C/C(=C\c3ccc(Cl)cc3)C(=O)NN2C(=S)NN)cc1 was tested, and the growth was 82.7%.
With O=C1Nc2ccc(Cl)cc2/C1=N/c1nc(-c2ccc(Cl)cc2)cs1 the growth was -18% (active).
With C/C(=C(/c1ccc(Cl)cc1)c1ccc(OCCN2CCCCCC2)cc1)c1ccccc1 the growth was 72.5%.
Cn1c(SCC(=O)Nc2ccc(-c3nc4ccc([N+](=O)[O-])cc4[nH]3)cc2)nc2ccccc2c1=O gave a growth of 56.5%.
Work on CN(c1ccc(Cl)cc1)S(=O)(=O)c1ccc(-c2cnc(C3CC3)o2)cc1 yielded a growth of 22.7%.
With Cc1ccc(C(=O)Nc2ccccc2C(=O)N/N=C(\c2ccccc2)c2ccccn2)cc1 the growth was -1.12% (active).
NCCNC(=O)c1cccc(COc2ccccc2NC(=O)c2cc(Br)c(Br)[nH]2)c1 showed a growth of 85.1%.
Compound CCOC(=O)C1=NNC(c2ccc(Cl)cc2)C1C(=O)N1C(=S)NC(=O)C1CC(C)C (stereo not given) has a growth of 102%.
Cn1cc(-c2cc3ncnc(Nc4ccc(NC(=O)Nc5cc(C(C)(C)C)on5)cc4)c3s2)cn1 showed a growth of 31.7%.
In the case of NC(=O)/C=C/C(=O)c1c(Cl)cccc1Cl, the growth is reported as -83.5% (active).
In the case of COc1ccc(Cc2nc3cc(OC)c(OC)cc3c(=O)[nH]2)cc1, the growth is reported as 56%.
COc1c(OCCCN2CCOCC2)ccc2c3n(c(=NC(=O)c4cnc(N)nc4)nc12)CCN3 was tested, and the growth was -23.5% (active).
For CCOC(=O)c1cc(C(=O)c2cc(OC)c(OC)c(OC)c2)n2ccc(-c3cc[n+](CC(=O)c4cc(OC)c(OC)c(OC)c4)cc3)cc12, the growth was 43.2%.
Work on Clc1ccc2c(c1)c(-c1ccccc1)nc1nncn12 yielded a growth of 110%.
In the case of CC(C)(C)Nc1nc2c(OCCc3ccccc3)cccn2c1-c1ccccc1Cl, the growth is reported as -27.8% (active).
Work on Clc1ccc(/C=C/c2ccccn2)cc1 yielded a growth of 38.3%.
COc1ccc2c3c(c(OCCCN(C)C)nc2c1)-c1ccc(Cl)cc1C3=O was tested, and the growth was 43.5%.
In the case of O=C(Nc1cn[nH]c1-c1nc2ccc(CN3CCOCC3)cc2[nH]1)NC1CC1, the growth is reported as 25.5%.
In the case of CN1CCN(C(=O)[C@@]2(C)CC[C@]3(C)CC[C@]4(C)C(=CC[C@@H]5[C@@]6(C)CCC(=O)NC(C)(C)[C@@H]6CC[C@]54C)[C@@H]3C2)CC1, the growth is reported as 13.5%.
With Cc1ccc(C(=O)c2oc3ccc4c(C)cc(=O)oc4c3c2C)cc1 the growth was 16%.
O=S(=O)(Nc1ccc(Cl)cc1Cl)c1ccc(-c2cnc(C3CC3)o2)cc1 was tested, and the growth was -34.2% (active).
CC(C)CSc1nc(Nc2ccccc2)c(C#N)c(-c2ccc(F)cc2)n1 showed a growth of 16.4%.
Cc1nc2ccccc2c(/C=C/c2ccccc2)c1C(=O)/C=C/c1ccc(C(F)(F)F)cc1 was tested, and the growth was -67.8% (active).

Reference: PubChem BioAssay (NCI)
